activation, outcome and potentiation data for 15 compounds are collected here from PubChem BioAssay.

For assay [1], the system named is TRPC4 beta (transient receptor potential cation channel C4), mouse. Kind of assay: TRPC4 cation channel opening, retest – cell-based, Fluo4 calcium, HEK293 TRPC4beta/mu-opioid, duplicates, 10 µM, confirmation (AID 2426;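 active = fluorescence ratio normalized to control raised more than 50% in primary screen plus both repeat runs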;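 for activation: percent rise of integrated ratio over buffer wells lacking compound which define 0%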). To be noted: Fluo4 calcium fluorescence, at 10 µM; stronger effect = higher value.
Assay [2] relates to transient receptor potential cation channel C4 beta (TRPC4), mouse. Kind of assay: TRPC4 cation channel opening, second retest – cell-based, second round, Fluo4, HEK293 TRPC4beta/mu-opioid, 1 µM, confirmation (AID 2461;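 active = primary screen active and over 50% activation in each of two duplicate runs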;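 for activation: 0% = wells without test compound as baseline of integrated fluorescence ratio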). To be noted: Fluo4 calcium fluorescence, at 1 µM; stronger effect = higher value.
Assay [3] concerns TRPC4 (transient receptor potential cation channel C4 beta), mouse. Kind of assay: potentiation of DAMGO EC20 TRPC4 response – cell-based, second round, Fluo-4, HEK293 TRPC4beta/mu-opioid, 1 µM, confirmation (AID 2554;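 active = primary screen hit whose fluorescence ratio, in both repeats, exceeds the weak agonist control mean by 3 SD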). To be noted: DAMGO EC20, Fluo-4 calcium flux, at 1 µM; stronger effect = higher value. (A change in cytosolic calcium serves as a functional read-out for many receptors and channels.)

Assay [4] has as its system TRPC4 beta (transient receptor potential cation channel C4), mouse. Kind of assay: potentiation of DAMGO EC20 TRPC4 response – cell-based, Fluo-4, HEK293 TRPC4beta/mu-opioid, confirmation (AID 2555;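 active = primary screen hit whose calcium fluorescence ratio, in both repeats, exceeds the weak agonist control mean by 3 SD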). Conditions: DAMGO EC20, Fluo-4 calcium flux, at 10 µM; stronger effect = higher value.
Assay [5] addresses Short transient receptor potential channel 4 (Mus musculus) (UniProt Q9QUQ5). In words: blockers of DAMGO-evoked TRPC4 calcium flux – cell-based, Fluo4, HEK293 TRPC4beta/mu-opioid, confirmation (AID 2636;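 active = calcium signal cut by more than 3 SD below the full-agonist control yet still positive, in both repeats and the earlier primary screen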). Conditions: at 10 µM; stronger effect = higher value.
For assay [6] the target is unchanged. In words: blockers of DAMGO-evoked TRPC4 calcium flux – cell-based, second round, Fluo4, HEK293 TRPC4beta/mu-opioid, 1 µM, confirmation (AID 2637;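 active = calcium signal ratio cut to more than 3 SD under the fully stimulated control mean yet still positive, in both repeats and the primary screen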). Conditions: at 1 µM; stronger effect = higher value.
The target is the same in assay [7]. Kind of assay: potentiation of DAMGO-evoked TRPC4 calcium signal – cell-based, HEK293 TRPC4/mu-opioid, Fluo-4 calcium, EC20 DAMGO, dose response (AID 434941;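 active = earlier screen potentiator hit that boosts the TRPC4 ion channel at some dose, with a dose response; inactive = no potentiation, no dose response, or not a prior hit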;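 note: calcium entry triggered by an EC20 dose of DAMGO at the co-expressed mu-opioid receptor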).
Assay [8] has the same target. Kind of assay: block of DAMGO-driven TRPC4 calcium entry – cell-based, HEK293 TRPC4/mu-opioid, Fluo-4 calcium, dose response (AID 434942;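 active = primary screen inhibitor hit that blocks the TRPC4 channel at some tested dose, yielding a dose curve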).
Assay [9] concerns the target Short transient receptor potential channel 6 (Mus musculus) (UniProt Q61143). Kind of assay: TRPC6 blockade by TRPC4 inhibitor hits – cell-based, HEK293, membrane potential dye, duplicate, selectivity assay for TRPC4 inhibitor project, confirmation (AID 434948;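 active = active in primary screen and both duplicates, each dropping signal beyond three positive-control SD with fluorescence still positive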). To be noted: HEK293 TRPC6, membrane potential dye fluorescence, at 10 µM, stimulated with maximal-effect acetylcholine; stronger effect = higher value.

Assay [10] shares this target. Kind of assay: TRPC6 opening by TRPC4 activator hits – cell-based, HEK293, membrane potential dye, duplicate, selectivity assay for TRPC4 activator project, confirmation (AID 434950;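 active = membrane potential signal rise above negative control mean plus 3 SD in both duplicates, also active in the earlier TRPC4 screen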;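 for activation: 0% = buffer only wells and 100% = acetylcholine maximal-effect wells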). Conditions: HEK293 TRPC6, membrane potential fluorescence, at 10 µM; activation: stronger effect = higher value; outcome: activation.
Assay [11] has the same target. In words: positive modulators of mouse TRPC6 channel – HEK293 cells, membrane potential dye, duplicate, selectivity assay for TRPC4 potentiator project, confirmation (AID 434952;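 active = compound raising the membrane signal above positive-control mean plus 3 SD in both repeats, and a primary screen hit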). To be noted: HEK293 TRPC6, membrane potential dye fluorescence, at 10 µM, maximal acetylcholine added after compound; stronger effect = higher value.
Assay [12] addresses Short transient receptor potential channel 4 (Mus musculus) (UniProt Q9QUQ5). Kind of assay: calcium flux activators in TRPC4/5HT1a cells, counter-screen for TRPC4 activator project, cell-based, second counter screen, HEK293 TRPC4/5HT1a, Fluo-4 (AID 434977;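 active = calcium signal rise above buffer-control mean plus 5 SD in both duplicates, and also a hit in the primary screen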;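 for activation: plate controls were assay buffer for no effect and maximal serotonin response for full effect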). To be noted: Fluo-4 calcium flux, at 10 µM; stronger effect = higher value.
Assay [13] is described as follows: serotonin-gated TRPC4 signal block – cell-based, second counter screen, HEK293 TRPC4/5HT1a, Fluo-4, counter-screen for TRPC4 inhibitor project, confirmation (AID 434978;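 active = primary screen active whose calcium signal fell more than 3 SD beyond the full-serotonin control mean in both duplicate plates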;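 note: serotonin given first at submaximal then at maximal dose after compound preincubation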). Conditions: Fluo-4 calcium flux, at 10 µM, serotonin added to trigger calcium flux; stronger effect = higher value. (A counterscreen serves to expose hits that act by an unwanted route or on another target.)

For assay [14], the system named is TRPC4 (mouse), co-expressed with 5HT1a in HEK293. In words: enhancement of serotonin-evoked TRPC4 response – cell-based, second counter screen, HEK293 TRPC4/5HT1a, Fluo-4, counter-screen for TRPC4 potentiator project, confirmation (AID 434979;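 active = signal rise over 3 SD above mean of control wells given weak agonist, in both repeats and first screen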). Conditions: Fluo-4 calcium flux, at 10 µM, serotonin added at its EC20 dose; stronger effect = higher value.
The nature of assay [15]: nonspecific calcium rise without TRPC4 – cell-based, HEK293 mu-opioid receptor line, counter-screen for TRPC4 activator project, confirmation (AID 449723).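 Note: counter screen cells carry the mu-opioid receptor alone and lack TRPC4.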 Conditions: HEK293 mu-opioid cells, Fluo-4 calcium fluorescence, at 10 µM; stronger effect = higher value.
Assay [16] in a line: nonspecific potentiation of DAMGO calcium response – cell-based, HEK293 mu-opioid receptor line, counter-screen for TRPC4 allosteric potentiator project, confirmation (AID 449724;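 active = calcium signal rise more than 3 SD above the low-dose agonist control mean, in both duplicate plates and the primary screen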;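 note: HEK293 cells carrying mu-opioid receptor only with no TRPC4 channel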). Conditions: HEK293 mu-opioid receptor cells, Fluo-4 calcium flux, at 10 µM, compound added before EC20 DAMGO stimulus; stronger effect = higher value.

For part of these data: Results with a measured potency or affinity are listed apart. Calls of active or inactive are those of the source.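 Rule for the calls, unless noted: active = hit in primary screen, with calcium signal over 5 SD above buffer well mean in both duplicates; inactive = the rest.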

Short transient receptor potential channel 6 (Mus musculus), sequence (Q61143 whole entry, looked up): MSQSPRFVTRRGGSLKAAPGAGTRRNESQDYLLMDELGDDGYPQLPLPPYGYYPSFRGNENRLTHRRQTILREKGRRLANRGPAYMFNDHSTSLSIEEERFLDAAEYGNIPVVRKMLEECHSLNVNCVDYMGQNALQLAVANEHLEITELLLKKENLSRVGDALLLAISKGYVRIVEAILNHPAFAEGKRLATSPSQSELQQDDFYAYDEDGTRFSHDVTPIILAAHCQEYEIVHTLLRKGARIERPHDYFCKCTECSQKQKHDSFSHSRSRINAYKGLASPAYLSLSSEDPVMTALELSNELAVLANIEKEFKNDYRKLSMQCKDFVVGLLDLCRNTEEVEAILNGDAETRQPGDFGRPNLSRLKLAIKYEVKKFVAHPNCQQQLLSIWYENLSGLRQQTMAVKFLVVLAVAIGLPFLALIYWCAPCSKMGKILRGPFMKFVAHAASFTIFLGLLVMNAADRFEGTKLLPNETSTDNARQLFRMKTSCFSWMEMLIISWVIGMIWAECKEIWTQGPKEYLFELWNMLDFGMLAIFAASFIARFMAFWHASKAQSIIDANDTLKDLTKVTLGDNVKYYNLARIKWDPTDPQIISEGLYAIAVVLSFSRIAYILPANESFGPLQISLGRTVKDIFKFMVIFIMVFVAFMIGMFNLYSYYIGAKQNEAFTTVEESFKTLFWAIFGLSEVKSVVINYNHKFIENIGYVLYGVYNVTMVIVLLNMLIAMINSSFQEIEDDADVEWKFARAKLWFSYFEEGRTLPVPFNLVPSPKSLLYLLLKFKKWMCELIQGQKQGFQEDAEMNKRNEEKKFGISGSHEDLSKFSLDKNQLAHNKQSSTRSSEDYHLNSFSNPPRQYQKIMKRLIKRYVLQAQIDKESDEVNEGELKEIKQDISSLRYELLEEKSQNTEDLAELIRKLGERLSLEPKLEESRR
Short transient receptor potential channel 4 (Mus musculus), sequence (Q9QUQ5 whole entry, looked up): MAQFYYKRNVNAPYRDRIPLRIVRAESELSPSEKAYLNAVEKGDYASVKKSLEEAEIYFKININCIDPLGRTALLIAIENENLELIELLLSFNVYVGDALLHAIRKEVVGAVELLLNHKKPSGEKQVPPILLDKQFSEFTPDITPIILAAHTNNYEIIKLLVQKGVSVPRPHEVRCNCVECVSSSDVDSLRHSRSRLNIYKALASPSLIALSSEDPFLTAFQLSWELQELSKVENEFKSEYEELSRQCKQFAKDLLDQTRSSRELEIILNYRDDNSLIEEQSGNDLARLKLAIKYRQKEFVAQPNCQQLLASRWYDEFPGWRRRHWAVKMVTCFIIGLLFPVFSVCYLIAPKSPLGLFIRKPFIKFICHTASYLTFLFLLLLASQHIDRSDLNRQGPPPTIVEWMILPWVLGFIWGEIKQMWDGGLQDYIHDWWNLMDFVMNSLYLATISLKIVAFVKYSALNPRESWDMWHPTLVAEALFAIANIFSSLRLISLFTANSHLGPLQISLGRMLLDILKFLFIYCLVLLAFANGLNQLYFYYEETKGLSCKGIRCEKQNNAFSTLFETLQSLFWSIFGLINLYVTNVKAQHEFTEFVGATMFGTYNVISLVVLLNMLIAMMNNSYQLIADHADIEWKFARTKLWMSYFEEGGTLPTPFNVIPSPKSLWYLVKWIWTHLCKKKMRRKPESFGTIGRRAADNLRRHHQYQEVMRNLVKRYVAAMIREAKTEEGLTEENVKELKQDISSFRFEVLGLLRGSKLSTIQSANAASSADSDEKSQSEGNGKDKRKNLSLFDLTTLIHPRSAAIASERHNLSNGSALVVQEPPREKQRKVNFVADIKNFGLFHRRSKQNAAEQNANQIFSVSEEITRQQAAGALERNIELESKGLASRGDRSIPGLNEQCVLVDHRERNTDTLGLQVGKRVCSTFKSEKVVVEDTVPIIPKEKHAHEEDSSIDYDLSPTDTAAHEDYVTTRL

Consider `C=CCn1c(CCNC(=O)C(C)(C)C)nc2ccccc21`, for which the activation is 151% (active) in assay [1], 37% (active) in assay [10] and 30.7% (active) in assay [12]. Also, the result in assay [2], in [3], in assay [4], in assay [5], in assay [6] and in assay [7] was inactive. The outcome in assay [8], in assay [9], in assay [11], in assay [13], in assay [14] and in assay [15] was inactive. Also, in [16], the outcome was inactive.

Take `Cc1ccc(C)c(CN2CCC(CNC(=O)CCc3nnc4ccc(N5CCCCC5)nn34)CC2)c1`: the figures for the activation in assay [1] and in [2] were 157% (active) and 92% (active), respectively. Also, the outcome in assay [3], in assay [4], in assay [5], in assay [6], in assay [7] and in [8] was inactive. The outcome in assay [9], in assay [10], in [11], in [12], in assay [13] and in assay [14] was inactive. For the same compound, the outcome in assay [15] and in [16] was inactive.

Turning to `CC(C)(C)c1cc(Cl)ccc1OCCn1ccnc1`, the activation in assay [1] was 57% (active); in assay [12], 17.9% (active). In addition, the result in assay [2], in assay [3], in assay [4], in assay [5], in assay [6] and in assay [7] was inactive. Also, the result in assay [8], in assay [9], in assay [10], in assay [11], in assay [13] and in assay [15] was inactive. Further, in assay [16], the outcome was inactive. In addition, the potentiation in assay [14] is 14.1% (active).

Consider `CCc1cccc(CC)c1NC(=S)NCC(c1cccnc1)N(C)C` (stereo not given), for which the activation in assay [1] was 79% (active); in [2] it was 67% (active); in assay [10], 46% (active). For the same compound, the outcome in [3], in assay [4], in [5], in assay [6], in assay [7] and in assay [8] was inactive. Moreover, the outcome in assay [9], in [11], in assay [12], in assay [13], in assay [14] and in [15] was inactive. Further, the outcome in assay [16] was inactive.

Turning to `CCN1CCN(c2ccc(S(=O)(=O)N3CCCCC3)cc2NC(=O)C(C)Oc2ccc(F)cc2)CC1` (stereo not given), the activation in assay [1] was 185% (active); in [10] it was 32.5% (active); in [12], 9.95% (active). In addition, the outcome in [2], in [3], in assay [4], in assay [5], in [6] and in assay [7] was inactive. Besides, the result in assay [8], in [9], in assay [11], in assay [13], in [14] and in assay [15] was inactive. In addition, the outcome in assay [16] was inactive.

With `O=C(c1cccs1)N1CCN(c2ncc(Br)cn2)CC1`, the activation in assay [1] is 215% (active); in assay [2] it was 91% (active); in assay [10], 35.5% (active); in [12], 79.8% (active). The result in assay [3], in [4], in [5], in [6], in assay [7] and in assay [8] was inactive. Further, the result in assay [9], in [11], in assay [13], in [14], in assay [15] and in [16] was inactive.

Regarding `CC(=O)N1CCc2cc(Br)cc(S(=O)(=O)NCCCN(C)Cc3ccccc3)c21`, the activation was 87% (active) in assay [1], 72% (active) in assay [2] and 27.8% (active) in [12]. Further, the outcome in assay [3], in assay [4], in assay [5], in assay [6], in assay [7] and in assay [8] was inactive. The compound was called inactive in [9], in assay [10], in assay [11], in assay [13], in assay [14] and in [15]. Further, the result in assay [16] was inactive.

Turning to `Cc1ccc(C)c(OCCCCn2ccnc2)c1`, the figures for the activation in assay [1], in assay [10] and in assay [12] were 111% (active), 58.5% (active) and 14.7% (active), respectively. For the same compound, the result in assay [2], in assay [3], in [4], in assay [5], in assay [6] and in assay [7] was inactive. For the same compound, the result in [8], in assay [9], in assay [11], in [13], in assay [14] and in [15] was inactive. In addition, in assay [16], the result was inactive.

In the case of `Cc1ccc(/C=N\NC(=O)C2COc3cc4ccccc4cc3O2)o1` (stereo not given), the activation in assay [1] is 102% (active); in assay [10] it was 27% (active); in [12], 40.6% (active). The result in [2], in assay [3], in [4], in [5], in assay [6] and in assay [7] was inactive. Also, the result in [8], in [9], in assay [11], in assay [13], in assay [14] and in assay [15] was inactive. For the same compound, the result in assay [16] was inactive.

`Cc1cccc(NC(=S)NCC(c2cccnc2)N(C)C)c1` (stereo not given): the activation was 87% (active) in [1], 115% (active) in assay [2] and 33.5% (active) in [10]. The result in [3], in assay [4], in assay [5], in assay [6], in [7] and in assay [8] was inactive. For the same compound, the compound was called inactive in assay [9], in [11], in [12], in assay [13], in assay [14] and in assay [15]. Also, the outcome in assay [16] was inactive.

For the compound `CC1CCCCN1S(=O)(=O)c1ccc(C(=O)N(CCCN(C)C)c2nc3ccc(Br)cc3s2)cc1` (stereo not given), the result in assay [1], in assay [2], in [3], in assay [4], in [5] and in assay [6] was inactive. Besides, the outcome in [7], in assay [8], in [9], in assay [10], in assay [11] and in assay [13] was inactive. The outcome in assay [14] and in assay [16] was inactive. In addition, the activation is 21% (active) in [12] and 14.9% (active) in assay [15].

Take `CN(C)C(CNC(=O)CCc1c[nH]c2ccccc12)c1ccccc1` (stereo not given): the activation in assay [1] was 89% (active); in assay [2], 83% (active); in assay [10], 26% (active). Also, the result in assay [3], in [4], in assay [5], in assay [6], in assay [7] and in assay [8] was inactive. The outcome in assay [9], in [11], in [12], in assay [13], in assay [14] and in assay [15] was inactive. Also, the result in assay [16] was inactive.

Take `CN(C)C(CNC(=O)C1CC(=O)N(Cc2ccccc2)C1)c1ccccc1` (stereo not given): in assay [1], the activation is 90% (active). Moreover, the result in assay [2], in assay [3], in [4], in assay [5], in assay [6] and in assay [7] was inactive. Besides, the outcome in assay [8], in [9], in [10], in [11], in [12] and in assay [13] was inactive. Further, the outcome in assay [14], in assay [15] and in assay [16] was inactive.

On to `COc1ccc(C(CNC(=O)c2ccc(S(=O)(=O)N(C)C)cc2)N(C)C)cc1` (stereo not given), for which the activation in assay [1] is 296% (active); in [2], 179% (active); in assay [10], 29% (active). Also, the outcome in assay [3], in assay [4], in assay [5], in [6], in assay [7] and in assay [8] was inactive. In addition, the compound was called inactive in assay [9], in assay [11], in [12], in assay [13], in assay [14] and in assay [15]. Further, the outcome in assay [16] was inactive.

Consider `Cc1cc(-c2ccc(C)c(S(=O)(=O)NCCCN(Cc3ccccc3)C(C)C)c2)on1`, for which the activation was 161% (active) in assay [1], 44.5% (active) in assay [10] and 56.3% (active) in assay [12]. Further, the result in assay [2], in assay [3], in assay [4], in assay [5], in assay [6] and in assay [7] was inactive. The outcome in assay [8], in assay [9], in assay [11], in assay [13], in [14] and in assay [15] was inactive. In assay [16], the result was inactive.
